From PubChem BioAssay
Vaccinia Venus = inhibitors of vaccinia virus (Venus reporter). Vaccinia virus Venus reporter expression, fluorescence. Potency, µM (series often up to 36.5 µM), for inactives: at the top dose activity change, negative = inhibition, hits mostly inhibitors. 330,000 tested, 0.46% active; calls by dose curve; tested in A549 cells; further: nearly all actives have a fitted effect of over 30% in size
Pf growth 96h = inhibits malaria parasite growth, 96 h | P. falciparum luciferase reporter growth, 96 h | 320,000 tested, 6.9% active | Potency, µM (series often up to 28.7 µM), inactives show at the highest dose activity change, negative = inhibition, most hits filed as inhibitors
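Cell-based qHTS: luciferase-tagged P. falciparum in erythrocytes (2% hematocrit, 0.05% parasitemia final) incubated with compounds for 96 hours, 37 C, 5% CO2; luciferase detection reagent then added and luminescence measured.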
Pf growth 48h = P. falciparum growth inhibition at 48 hours (one generation); P. falciparum luciferase growth in erythrocytes, 48 h; Potency, µM (highest dose often 28.7 µM), for the others: top-dose activity change, negative = inhibition, actives largely listed as inhibitors; 310,000 tested, 5.9% active
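In quantitative HTS format, infected erythrocytes bearing luciferase-reporter parasites were treated for a single generation at 37 C. Luminescence after adding detection reagent served as the growth measure.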
VACV mCherry inh = vaccinia inhibition (mCherry reporter); 310,000 tested, 0.63% active; Vaccinia virus mCherry reporter infection, fluorescence; Potency, µM (titrated, usually from 36.5 µM), for the others: top-dose activity change, negative = inhibition, hits mostly inhibitors; calls by dose curve; tested in A549 cells; further: nearly all actives have a fitted effect of over 35% in size
AMA1 RON2 block = AMA1-RON2 (P. falciparum) interaction inhibition; AlphaScreen AMA1-biotinylated RON2 peptide binding; Potency, µM (top dose mostly 58.2 µM), without a hit: at the highest dose activity change, negative = inhibition, actives largely listed as inhibitors; 360,000 tested, 0.2% active; AID 720542;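 further: 0% = vehicle wells and -100% = peptide control; nearly all actives have a fitted effect of over 45% in size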
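AMA1 (3D7) with his tag at 25 nM final met compounds first, then biotinylated RON2 peptide at 25 nM; detection used donor plus acceptor beads, 10 µg/mL apiece, read by AlphaScreen after 30 min at room temperature.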
* marks the source's active call; other numbers are inactive results; i = inactive; ? = inconclusive; / = no result shown; ! = not confirmed by another sample; [ ] = another dose, or the depositor's remark. This is a sample that favours compounds with a hit; in the whole collection about 8.7% have one here. Unless noted, the call rests on the fitted dose curve; in most records, active means well fitted curve in the direction sought with a large enough effect; inconclusive means small, poorly fitted or top-dose-only effect, or another doubt; inactive means no such curve, though single readings can be large; an effect the other way counts as inactive or inconclusive. Unless noted, on the % scale 0 is the no-effect control and ±100 the full control effect; potency means the concentration at half of the fitted maximal effect.

SMILES	Vaccinia Venus	Pf growth 96h	Pf growth 48h	VACV mCherry inh	AMA1 RON2 block
COc1ccc(C(=O)NCC(c2ccco2)N2CCc3ccccc32)c(OC)c1 (configuration not stated)	?	13µM*	12µM*	-32%	-27%
CC(C)(C)c1ccc(Oc2ccc(NC(=O)c3cccs3)cn2)cc1	?	13µM*	2.6µM*	-17%	6%
O=C(Nc1ccccn1)c1cc(-c2cccc(Cl)c2)nc2ccccc12	-14%	43%	3.3µM*	i	7%
Cc1cccc(NC(=O)c2ccc(OCc3c(C)noc3C)cc2)c1	-18%	?	-21%	?	6%
CCc1ccc(-c2cc(C)no2)cc1S(=O)(=O)Nc1ccc(Cl)cc1	-28%	/	/	-26%	/
Cc1cccc(C(=O)N2CCN(c3ncnc4c3cnn4-c3ccccc3)CC2)c1	2%	-15%	9.3µM*	-4%	21%
Oc1ccc[n+](CCCCC[n+]2cccc(O)c2)c1	/	24%	2%	/	4%
Cc1c(O)ccc2c(CN3CCN(C/C=C/c4ccccc4)CC3)cc(=O)oc12	-28%	?	2.6µM*	-7%	0%
Oc1ccc2ccccc2c1CN1CCN(C/C=C/c2ccccc2)CC1	-7%	9.3µM*	?	?	-12%
CN1C[C@@H](NS(=O)(=O)N(C)C)C[C@@H]2c3cccc4c3c(cn4C)C[C@H]21	/	13µM*	-46%	/	/
CCN(CC)C(=O)Oc1cc(COC)nc(-c2ccccc2)n1	-11%	?	10µM*	-14%	5%
Cc1nn(-c2ccccc2)c2c1cc1c(=O)[nH]c(=O)nc-1n2-c1cccc(Cl)c1	-3%	/	/	5%	/
CCCOc1ccc(-c2nc3ccc(Br)cc3c(=O)o2)cc1	-1%	/	/	-7%	/
Cc1ccc(NC(=O)C(NS(=O)(=O)c2ccc3c(c2)CCC(=O)N3)c2ccccc2)cc1C (configuration not stated)	-4%	/	/	-14%	/
Oc1ccc(-c2n[nH]c(C(F)(F)F)c2-c2ccccc2)c(O)c1	?	32%	-17%	?	16%
O=C(O)CC1SC(=Nc2ccc(O)cc2)NC1=O (configuration not stated)	-3%	41%	4%	i	-7%
c1coc(CNc2ncnc3[nH]ncc23)c1	?	6%	?	6.3µM*!	-1%
COc1cc(OC)cc(-c2c(-c3cccs3)c3cc(-c4cnc(OC)nc4)ccc3n2C)c1	-19%	3.3µM*	1.9µM*	i	-5%
CCOC(=O)/C(=N\Nc1ncnc2ccccc12)c1ccc(OC)cc1	21%	189%	168%	5%	23%
S=C1NCCc2ccc(Cl)cc2C1c1ccccc1Cl (configuration not stated)	-18%	?	12µM*	i	91%
CC(C)C(=O)N1CCN(CCN=Cc2c(O)n(C)c(=O)n(C)c2=O)CC1	-10%	13µM*	?	-3%	63%
O=C(Nc1ccc([N+](=O)[O-])cn1)c1cc(-c2cccc(Br)c2)nc2ccccc12	-15%	-2%	3.7µM*	-13%	-24%
O=C(Cn1nnc(-c2ccc(CN3CCOCC3)cc2)n1)N1CCCc2ccccc21	/	2.6µM*	?	/	-2%
OC(COCc1ccco1)CN1CCN(C(c2ccccc2)c2ccccc2)CC1 (configuration not stated)	-19%	6.6µM*	10µM*	/	-10%
COc1cc2c(cc1OC)C(C)N(CCN1C(=O)c3ccccc3C1=O)CC2 (configuration not stated)	-7%	25%	34%	i	-9%
SMILES	Vaccinia Venus	Pf growth 96h	Pf growth 48h	VACV mCherry inh	AMA1 RON2 block
CC(C)(C)c1cc(OC(=O)C2CCCC2)ccc1O	?	5.2µM*	14%	-23%	-7%
Cc1ccc2c(c1)N(S(=O)(=O)c1ccc(CN3C(=O)c4cccnc4C3=O)s1)CCO2	-7%	4.1µM*	25%	-29%	49%
O=C(N/N=C/c1ccc(Sc2nc3ccccc3s2)c([N+](=O)[O-])c1)c1ccccn1	-12%	10µM*	?	-5%	41%
O=C(Nc1ccc(Oc2cccnc2)nc1)c1ccc(C(F)(F)F)cc1	-11%	?	?	-15%	-4%
CC1N(C)c2cc(NC(=O)c3ccco3)c(P(=O)(Nc3ccc([N+](=O)[O-])cc3)N3CCOCC3)cc2C1(C)C (configuration not stated)	10%	9.3µM*	5.9µM*	-14%	-12%
COc1ccc(N(C)S(=O)(=O)c2cccc(C(=O)Nc3nnc(C4CC4)s3)c2)cc1	2%	?	?	-5%	53%
CNC[C@H](O)c1ccc(OC(=O)C(C)(C)C)c(OC(=O)C(C)(C)C)c1	/	3.2µM*	?	/	/
CCn1cc(C(=O)O)c(=O)c2cc(F)c(N3CCN(C(=S)NC(=O)c4cccc(C)c4)CC3)cc21	-11%	-29%	?	-14%	43%
CC(=O)c1cccc(Nc2nc(-c3sc(C)nc3C)cs2)c1	?	362%	-20%	-19%	2%
CCN(CC)C(=O)Cn1c(=O)n(-c2ccc(Cl)cc2)c(=O)c2c3c(sc21)CCC3	-6%	/	/	-13%	/
C#CCOCCOCCOCCNc1nc(N2CCN(C(=O)[C@H]([C@@H](C)O)n3cc(CCCCN)nn3)CC2)nc(N2CCN(C(=O)[C@H]([C@@H](C)CC)n3cc(CCCCN)nn3)CC2)n1	-9%	68%	7%	3%	-8%
Cc1cc2oc(=O)cc(CN3CCCCC3)c2cc1C	/	4%	17%	/	0%
O=C(NCP(=O)(Oc1ccccc1)Oc1ccccc1)OCc1ccccc1	6%	/	/	13%	24%
CC(C)Cn1cc(C(=O)NCc2cccs2)c2c3ccccc3n(C)c2c1=O	/	8.3µM*	?	/	8%
COc1ccc(OC)c(-c2csc(N(CC3CCCO3)C(=O)Cc3ccccc3)n2)c1 (configuration not stated)	-11%	1.9µM*	?	-6%	-6%
CC(=O)c1ccc(NC(=O)c2ccc(CN3C(=O)CCn4nc(C)cc43)cc2)cc1	-3%	/	/	-3%	/
COc1cccc(-c2cc(C(=O)Nc3ccc([N+](=O)[O-])cn3)c3ccccc3n2)c1	-6%	-6%	?	-23%	-8%
Cc1cc2oc(=O)cc(CN3CCN(C/C=C/c4ccccc4)CC3)c2cc1O	/	/	2.9µM*	/	/
CCC1COC(c2cccn2Cc2ccccc2Cl)=N1 (configuration not stated)	/	12µM*	9%	/	-11%
N#Cc1cc2c(nc1SCC(=O)Nc1ccc(Cl)cc1)C1CCN2CC1	/	1%	13µM*	/	-4%
CCn1c(/C=C/c2ccc(O)c(O)c2)nc2ccccc2c1=O	/	?	?	/	-5%
CC1CCCCN1Cc1ccc(-c2nn[nH]n2)cc1 (configuration not stated)	-16%	?	9%	/	-3%
O=[N+]([O-])c1ccc(CSc2nnc(Cc3ccccc3)n2-c2ccc(F)cc2)cc1	-17%	?	?	-6%	-2%
